From PubChem
Shown are actives, neighbours in structure and some others; about 3.1% of the full set was active somewhere.
12-hLO inh: qHTS Assay for Inhibitors of 12-hLO (12-human lipoxygenase) | AID 1452, 2008 | Polyunsaturated fatty acid lipoxygenase ALOX12 (Homo sapiens), P18054 | Potency, µM (titrated, usually from 57.1 µM), most hits filed as inhibitors | purified 12-hLO, xylenol orange hydroperoxide absorbance | 150,000 tested, 0.12% active; note: nearly all actives have a fitted effect of over 55% in size
Target sequence (P18054 whole entry, looked up): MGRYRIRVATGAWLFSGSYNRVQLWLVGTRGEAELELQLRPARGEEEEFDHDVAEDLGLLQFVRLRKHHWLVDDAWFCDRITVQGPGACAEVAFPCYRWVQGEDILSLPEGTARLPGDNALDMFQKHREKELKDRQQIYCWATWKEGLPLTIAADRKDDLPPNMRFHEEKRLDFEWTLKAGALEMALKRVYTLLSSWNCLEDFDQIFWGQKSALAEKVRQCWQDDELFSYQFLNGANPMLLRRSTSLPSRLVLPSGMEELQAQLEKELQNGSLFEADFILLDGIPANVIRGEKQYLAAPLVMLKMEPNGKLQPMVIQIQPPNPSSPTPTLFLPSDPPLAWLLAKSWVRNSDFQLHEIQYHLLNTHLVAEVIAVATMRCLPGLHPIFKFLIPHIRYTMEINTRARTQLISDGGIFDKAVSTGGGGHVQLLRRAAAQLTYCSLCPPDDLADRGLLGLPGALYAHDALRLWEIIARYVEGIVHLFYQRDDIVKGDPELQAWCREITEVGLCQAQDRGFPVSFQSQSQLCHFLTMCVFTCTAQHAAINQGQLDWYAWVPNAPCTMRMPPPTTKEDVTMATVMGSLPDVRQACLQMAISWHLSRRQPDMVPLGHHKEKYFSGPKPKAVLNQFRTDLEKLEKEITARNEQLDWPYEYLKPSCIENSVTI
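Purified human 12hLO (150 nM), preincubated 15 min with compound, then 40 uM arachidonic acid for 30 min, room temperature, Hepes pH 7.0 with 0.01% Triton X-100. Hydroperoxide detected by ferrous iron/xylenol orange; 573/405 nm absorbance ratio gives reaction progress.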
ALOX15B inhib: qHTS Assay for Inhibitors of 15-hLO-2 (15-human lipoxygenase 2). 110,000 tested, 0.56% active. AID 881, 2007. Potency, µM (series often up to 57.1 µM), most hits filed as inhibitors. Polyunsaturated fatty acid lipoxygenase ALOX15B (Homo sapiens), O15296. purified 15hLO-2, xylenol orange hydroperoxide absorbance; note: nearly all actives have a fitted effect of over 60% in size
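Purified human 15hLO-2 (50 nM final) preincubated with compounds 15 min at room temperature in 25 mM Hepes pH 7.5, 0.01% Triton X-100, then 45 uM arachidonic acid added for 90 min; hydroperoxide detected via ferrous/xylenol orange, 573/405 nm absorbance ratio.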
PNC assembly inh: High Content Assay for Compounds that inhibit the Assembly of the Perinucleolar Compartment | PC3M PTB-GFP, PNC prevalence imaging, 16 h; hits give low values | activity change (PNC), negative = inhibition, % at 10 µM | 140,000 tested, 3.1% active;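 active = readout at or below -70, meaning at least 70% loss of cells showing the perinucleolar compartment, a nuclear body marking cancer cells; inconclusive = readout between -30 and a set limit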
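PC3M cells stably expressing PTB-GFP, 750–1000 cells/well, treated 16 h at 37 °C with compound (23 nl of library stock), in duplicate. After paraformaldehyde fixation and Hoechst stain, imaged at 20x; PNC prevalence scored by image analysis.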
Each line names hits and unclear results; the compound was inactive in the other large screens. Unless noted, calls come from the whole dose curve; as a rule, active = well fitted curve in the direction sought with a large enough effect; inconclusive = small, poorly fitted or top-dose-only effect, or another doubt; inactive = no such curve, though single readings can be large; an effect the other way counts as inactive or inconclusive.

CC1CCN(C(=O)CSc2nc3ccccc3c(=O)n2Cc2ccc3c(c2)OCO3)CC1	none
CC1CCC(C(C)C)C(OP(=O)(c2ccc(N(C)C)cc2)C(O)c2cccnc2)C1 (centres undefined)	PNC assembly inh -114 (no result: ALOX15B inhib)
O=C(CC1(O)C(=O)c2ccccc2C1=O)c1ccccc1	none (no result: ALOX15B inhib)
O=C1OC2(c3ccc(O)cc3Oc3cc(O)ccc32)c2c1c(-c1ccccc1)c(-c1ccccc1)c(-c1ccccc1)c2-c1ccccc1	12-hLO inh inconclusive (no result: PNC assembly inh)
O=C(O)C(S)[C@@H](S)C(=O)O (some centres undefined)	none (no result: PNC assembly inh)
O=P(O)(OCc1ccccc1)OCc1ccccc1	none (no result: PNC assembly inh)
O=C1NC2(CCCCC2)NN1c1ccccc1	12-hLO inh 4µM, ALOX15B inhib inconclusive
O=C1CCCCCN1CP(=O)(O)CCc1ccccc1	none
O=P(O)(CCc1ccccc1)CN1CCCCC1	PNC assembly inh -82
COc1ccc(Cc2ccccc2C(=O)O)c2ccccc12	none (no result: PNC assembly inh)
CCCn1c2c(c(O)c(C(=O)NCCCN(CC)CC)c1=O)CCCC2	PNC assembly inh -100 (no result: ALOX15B inhib)
C[C@@H](C(=O)O)c1ccc(C[C@@H]2CCCC2=O)cc1	none (no result: PNC assembly inh)
C[C@@]12CCC(=O)C=C1C=CC1C2CC[C@]2(C)C1CC[C@@]21CCC(=O)O1 (some centres undefined)	none (no result: PNC assembly inh)
Cn1nc(C(=O)Nc2nc3ccccc3[nH]2)c2ccccc2c1=O	PNC assembly inh inconclusive (no result: ALOX15B inhib)
O=C(O)C[C@@H]1CCCc2ccccc2[C@H]1O	none (no result: PNC assembly inh)
Cc1cc(-c2ccc(N=Nc3ccc4c(S(=O)(=O)O)cc(S(=O)(=O)O)c(N)c4c3O)c(C)c2)ccc1N=Nc1ccc2c(S(=O)(=O)O)cc(S(=O)(=O)O)c(N)c2c1O	ALOX15B inhib 20µM (no result: PNC assembly inh)
Cn1cccc1C(=O)N1CCC2(CCN(C(=O)Nc3ccccc3)CC2)CC1	none (no result: PNC assembly inh)
CN1CCC2(CC1)CCN(C(=O)c1cc(C(F)(F)F)cc(C(F)(F)F)c1)CC2	none (no result: PNC assembly inh)
CCCn1c2c(c(O)c(C(=O)NC)c1=O)CCCC2	none (no result: ALOX15B inhib)
COc1ccc(Oc2ncc3ncc(=O)n(CCC#N)c3n2)cc1	none (no result: PNC assembly inh)
Fc1ccc(-n2c(-c3ccc4c(c3)OCO4)n[nH]c2=S)cc1Cl	none (no result: ALOX15B inhib)
CC#CCN1c2ccccc2[C@]23C[C@@H](C(=O)OC)N(S(=O)(=O)c4cccs4)C2=NC(C(=O)OC)=C(C(=O)OC)[C@H]13	none (no result: ALOX15B inhib, PNC assembly inh)
COc1nc(OC)nc(N2CCC(C(=O)NCc3cccs3)CC2)n1	none
CCCOc1ccc([C@@H]2C3CN(C(=O)OCC)CC=C3C(C#N)=C(N)C2(C#N)C#N)cc1OC (some centres undefined)	PNC assembly inh -81
C[C@@H](C(=O)O)c1cccc(C(=O)c2ccccc2)c1	none (no result: PNC assembly inh)
CC(C)(C)OC(=O)N1CC=C2C(C#N)=C(N)C(C#N)(C#N)C(c3cccs3)C2C1 (centres undefined)	ALOX15B inhib inconclusive
CCOc1ccc(NC(=NCc2ccc3c(c2)OCO3)SC2CC(=O)N(c3ccc(OCC)cc3)C2=O)cc1 (centres undefined)	none (no result: ALOX15B inhib)
COc1cc2nc(N3CCN(C(=O)[C@H]4COc5ccccc5O4)CC3)nc(N)c2cc1OC	none (no result: PNC assembly inh)
N#Cc1ccc(CN2CC[C@@]3(CCCN(C(=O)c4ccco4)C3)C2)cc1	none (no result: PNC assembly inh)
CCC(=O)O[C@H]1C(O[C@@H]2C(C)[C@H](O[C@H]3C[C@@](C)(OC)C(O)C(C)O3)C(C)C(=O)OC(CC)[C@@](C)(O)C(O)[C@H](C)C(=O)C(C)C[C@]2(C)O)OC(C)CC1N(C)C (some centres undefined)	none (no result: PNC assembly inh)
COC(=O)[C@@H]1C[C@@]2(O)[C@H](O)[C@H](O)[C@H](O)C[C@H]2N1Cc1c(F)cccc1Cl	none (no result: PNC assembly inh)
Cc1nnc(SCc2ccc3c(c2)OCO3)s1	none
O=S(=O)(O)c1ccc(N=Nc2ccccc2)cc1	none (no result: PNC assembly inh)
COc1ccc(CN=C2NC(=O)CC(C(=O)Nc3ccc(Cl)cc3)S2)cc1 (centres undefined)	none (no result: ALOX15B inhib)
O=C(NC(=S)Nc1nc(-c2ccccc2)cs1)c1cncc(Br)c1	none
C=CCNC(=O)c1ccccc1NC(=O)c1ccccc1C	PNC assembly inh -100.0 (no result: ALOX15B inhib)
COc1cc(/C=N/NC(=S)N/N=C/c2cc(OC)c(OC)c(OC)c2)cc(OC)c1OC	PNC assembly inh -109 (no result: ALOX15B inhib)
c1ccc2c(c1)[nH]c1c(N3CCOCC3)ncnc12	PNC assembly inh -119
CN(Cc1ccccc1)C(=S)NC(=O)C1CCCCC1	none (no result: ALOX15B inhib)
COc1ccccc1N1CCN(C(=O)CCCn2c(=O)[nH]c3ccsc3c2=O)CC1	none
N#CC1=C(N)C(C#N)(C#N)[C@H](c2ccncc2)[C@H]2CN(C(=O)OCc3ccccc3)CC=C12	PNC assembly inh -100 (no result: ALOX15B inhib)
COc1cc(/C=N/O)c(Br)cc1OCC(=O)Nc1ccccc1C	PNC assembly inh -84.3 (no result: ALOX15B inhib)
CC(=O)Nc1ccc(SCC(=O)Nc2cc(C(C)(C)C)nn2-c2ccccc2)cc1	PNC assembly inh -115.1 (no result: ALOX15B inhib)
COc1ccc(-c2c(C(C)=O)c(C)nc3sc4c(c23)NC(c2ccccc2)NC4=O)cc1 (centres undefined)	none
c1ccc2c(c1)[nH]c1c(N3CCCC3)ncnc12	none
Cc1c(C(=O)Nc2ccc(Cl)cc2)c2ccccn2c1CCc1ccncc1	PNC assembly inh -85 (no result: ALOX15B inhib)
CC(C)C[C@@H](CC(=O)N[C@@H](CCC(=O)O)CC(=O)O)NC(=O)[C@@H]1CNCC[C@H]1NC(=O)C[C@H](CCCN)NC(=O)C[C@H](Cc1c[nH]c2ccccc12)NC(=O)[C@@H]1CNCC[C@H]1N	none (no result: ALOX15B inhib, PNC assembly inh)
CC(=O)OCC(=O)[C@@]1(O)[C@H](OC(C)=O)C[C@H]2[C@@H]3CCC4=CC(=O)C=C[C@]4(C)[C@@]3(F)[C@@H](O)C[C@@]21C	none (no result: PNC assembly inh)
O=c1cc[nH]c(=S)[nH]1	none (no result: PNC assembly inh)
O=C(NCCCn1ccnc1)Nc1cccc2ccccc12	PNC assembly inh -100 (no result: ALOX15B inhib)
CSCCC(NC(=O)c1cc([N+](=O)[O-])ccc1Cl)C(=O)O (centres undefined)	PNC assembly inh -82 (no result: ALOX15B inhib)
C=CCNC(=O)c1ccc(CNS(=O)(=O)c2ccc(NC(C)=O)cc2)cc1	none
Cc1ccnc(NC(=S)NC(=O)c2cncc(Br)c2)c1	PNC assembly inh -100 (no result: ALOX15B inhib)
Cc1cccc(-c2ccc(-c3cc(=O)oc4cc(C)cc(C)c34)cc2)c1	none (no result: PNC assembly inh)
[C-]#[N+]/C(C#N)=C\c1cc(C(C)(C)C)c(O)c(C(C)(C)C)c1	none (no result: PNC assembly inh)
COC(=O)c1ccc(NS(=O)(=O)N(C)C)cc1	none
O=C(COc1ccc2c(c1)CCC2)N1CCc2ccccc21	PNC assembly inh -81
CCN(CC)Cc1c(O)ccc2c(-c3ccccc3)cc(=O)oc12	PNC assembly inh -118
Cc1ccc(NC(=O)c2ccnc(C(C)(C)C)c2)cc1	none (no result: ALOX15B inhib)
O=C1Nc2ccccc2C1=Nc1cccc2ncccc12	none (no result: PNC assembly inh)
O=C1/C(=C/c2cccnc2)CCC/C1=C\c1cccnc1	none (no result: ALOX15B inhib)
O=C(Nc1nnc(C2CCCC2)s1)C1CCC1	PNC assembly inh -127
COc1ccc(CC(=O)Nc2cc(C)on2)cc1OC	PNC assembly inh inconclusive
COC(=O)C1=C(C(=O)OC)[C@@H]2N(C)c3ccc(OC)cc3[C@@]23C[C@@H](C(=O)OC)N(S(=O)(=O)c2ccc(C)cc2)C3=N1	none (no result: ALOX15B inhib, PNC assembly inh)
CC1=C(C(=O)Nc2ccccc2)C2(CCCCC2)C(C(N)=O)C(=S)N1 (centres undefined)	none (no result: ALOX15B inhib)
CCOc1ccc(-c2nc(CSc3nnc(N)s3)cs2)cc1OC	PNC assembly inh -100.7
CC(C)N1CC=C2C(C#N)=C(N)C(C#N)(C#N)[C@H](c3ccoc3)[C@H]2C1	none
N#CC1=C(N)C(C#N)(C#N)[C@H](c2ccncc2)[C@H]2CC3(CC=C12)OCCO3	PNC assembly inh -98
